Experimental data published in PubChem BioAssay (NCATS).
Where “and” joins values, the source holds several entries; their conditions need not be identical. Equal entries are not always repeated. Records with an inconclusive call do not appear. Calls of active or inactive are those of the source. Unless noted, the call rests on the fitted dose curve; in most records, active means well fitted curve in the direction sought with a large enough effect; inconclusive means small, poorly fitted or top-dose-only effect, or another doubt; inactive means no such curve, though single readings can be large; an effect the other way counts as inactive or inconclusive.

Key:
[1] = target: Luciferin 4-monooxygenase (Photinus pyralis) (UniProt P08659); test: Biochemical firefly luciferase enzyme assay for NPC (AID 624030); further: nearly all actives have a fitted effect of over 70% in size; further: potency means the concentration at half of the fitted maximal effect;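 on activity change, negative = inhibition: purified P. pyralis luciferase at 10 nM with luciferin and ATP substrate; 0% = DMSO and -100% = full luciferase inhibition by PTC124 control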
Summary of the method: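 Counter-screen for direct inhibition of the luciferase enzyme by approved-drug library compounds, run at 10 nM enzyme in 50 mM Tris acetate (final). Luminescence was read within 5 min of enzyme-buffer addition and normalized to PTC124 versus DMSO (0%).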

[2] = S16 Schwann cell viability assay (CellTiter-Glo assay) (AID 624031);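 further: native untransfected S16 rat Schwann cells; plate controls were DMSO-treated cells for no effect and cell-free wells for full effect; nearly all actives have a fitted effect of over 70% in size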
Summary of the method: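 Counter-screen for cytotoxicity: parental S16 rat Schwann cells lacking the PMP22 reporters, treated 24 h with compound, viability from cellular ATP by CellTiter-Glo luminescence, normalized to DMSO (0%) and no-cell wells.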

[3] = S16 Schwann cell PMP22 intronic element beta-lactamase assay (AID 624044; calls by dose curve;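 further: 0% = DMSO and -100% = potassium clavulanate positive control; nearly all actives have a fitted effect of over 15% in size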)
Summary of the method: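 Beta-lactamase reporter under a PMP22 intronic regulatory element in stable S16 rat Schwann cells; 24 h compound exposure. 460 nm blue signal normalized between DMSO (0%) and potassium clavulanate, with 535 nm FRET tracking viability; curves classed by r2 and response.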

[4] = qHTS assay for small molecule agonists of the antioxidant response element (ARE) signaling pathway (AID 651741; active means well fitted activation curve with a large enough effect in the signal ratio; the % refers to the signal ratio; further: potency means the concentration at half of the fitted maximal effect; on activation: % of control where 0% means no effect)
Summary of the method: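 Beta-lactamase reporter expression driven by the antioxidant response element in HepG2 cells was detected by fluorescence with LiveBLAzer B/G FRET substrate (2 h, room temperature) following 16 h compound treatment at 37 C.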

[5] = qHTS assay for small molecule activators of the p53 signaling pathway (AID 651743; active means well fitted activation curve with a large enough effect in the signal ratio, not every such curve was filed as active; the % refers to the signal ratio; further: potency means the concentration at half of the fitted maximal effect; on activation: % of control where 0% means no effect); settings: HCT-116 p53RE-bla, beta-lactamase FRET ratio, 16 h; activation: stronger effect = higher value
Summary of the method: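 Here HCT-116 cells with an integrated p53-responsive beta-lactamase gene were incubated with compounds (16 hours, 37 C) after a 5-hour plating period; beta-lactamase activity was detected as fluorescence intensity via B/G FRET substrate.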

[6] = target: Glutaminase kidney isoform, mitochondrial (Homo sapiens) (UniProt O94925); test: qHTS for Inhibitors of Glutaminase (GLS): LOPAC Validation (AID 624146);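 further: glutamate product detected by oxidase and peroxidase coupled Amplex red fluorescence gain; on the % scale 0 is the no-effect control and ±100 the full control effect; nearly all actives have a fitted effect of over 60% in size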
Summary of the method: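 Compounds were pin-transferred onto hKGA, after which L-glutamine (1 mM solution) and a detection mix of glutamate oxidase, HRP and Amplex Red were added. Initial and 30 min RT fluorescence reads were collected.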

[7] = qHTS of Trypanosoma Brucei Inhibitors: LOPAC Validation (AID 624147); further: 0% is about no effect
Summary of the method: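 Activity of T. brucei pyruvate kinase was followed by Kinase-Glo Plus luminescence after the enzyme reacted 45 min at room temperature with 130 uM ADP (final) and substrate. Test compounds were added before ADP at multiple concentrations.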

[8] = target: Glucagon-like peptide 1 receptor (Homo sapiens) (UniProt P43220); test: qHTS of GLP-1 Receptor Agonists: LOPAC Validation (AID 624148);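 further: 0% is about no effect; higher luminescence signal means agonism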
Summary of the method: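 HEK293 cells stably co-expressing a cAMP-responsive luciferase reporter and a hypersensitive GLP-1R were plated 12 h at 37 °C and exposed to compounds for 4-6 hr at 37 °C, 5% CO2. Luminescence was read 12 min after adding detection reagent.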

[9] = HTS Assay for Allosteric Antagonists of the Human D2 Dopamine Receptor: Hit Validation in HTRF (AID 624455);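 further: stable D1 dopamine receptor cell line scored for blocking the D1 response; on the % scale 0 is the no-effect control and ±100 the full control effect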
Summary of the method: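 Validation of hits used D1 receptor stably expressed in cells with HTRF detection of response inhibition; origin screen measured calcium flux following EC80 dopamine in a force-coupled, inducible Hek293 Trex D2 cell line.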

[10] = S16 Schwann cell PMP22 intronic element firefly luciferase assay (AID 624032); further: nearly all actives have a fitted effect of over 30% in size; further: potency means the concentration at half of the fitted maximal effect;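 on activity change, negative = inhibition: plate controls were DMSO for no effect and PTC124 positive control mean for full effect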
Summary of the method: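 Rat S16 Schwann cells stably carrying a PMP22 intronic element-driven Fluc reporter were seeded overnight, then exposed to compounds for 24 h at 37 °C. Luminescence was normalized to PTC124 (positive control) and DMSO (0% activity).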

[11] = qHTS assay for small molecule activators of the nuclear factor-kappa B (NF-kB) signaling pathway (AID 651749; active means well fitted activation curve with a large enough effect in the signal ratio; the % refers to the signal ratio; further: % of control where 0% means no effect); settings: NF-kB-bla ME-180 cells, beta-lactamase FRET ratio, 16 h; stronger effect = higher value
Summary of the method: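 Beta-lactamase reporter expression, controlled by NF-kB response elements in ME-180 cells, was quantified fluorometrically via FRET disruption; cells at 2,000/well had been incubated with 23 nL test compound for 16 hr.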

[12] = qHTS assay for small molecule disruptors of the mitochondrial membrane potential - 1 hr assay (AID 651754; calls by dose curve; further: on the % scale 0 is the no-effect control and ±100 the full control effect; nearly all actives have a fitted effect of over 35% in size)
Summary of the method: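 In this qHTS format, a 1 hr compound treatment of HepG2 cells precedes Mito-MPS staining, and membrane potential is judged from aggregate (red) against monomer (green) fluorescence intensity.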

[13] = qHTS assay for small molecule disruptors of the mitochondrial membrane potential - 5 hr assay (AID 651755; calls by dose curve; further: on the % scale 0 is the no-effect control and ±100 the full control effect; nearly all actives have a fitted effect of over 40% in size)
Summary of the method: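 Seed HepG2 overnight, add compound, incubate 5 hr at 37C and 5% CO2, stain 30 min with Mito-MPS, then measure monomer (490/535 nm) and aggregate (540/590 nm) fluorescence.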

[14] = Cytotoxicity counterscreen for NFkB agonists and antagonists (AID 624476); further: on the % scale 0 is the no-effect control and ±100 the full control effect
[15] = qHTS Assay for Identification of Small Molecule Agonists for NFkB Signaling Pathway. (AID 624478);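 further: compounds tested together with TNF alpha at its EC50 of 10 pM; 0% is about no effect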
Summary of the method: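 Assay medium contained 0.5% FBS and 10 mM HEPES pH 7.3. Compounds were added together with TNF alpha (10 pM final), incubated 5 h at 37 C, and the beta-lactamase signal was measured fluorometrically.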

[16] = qHTS Assay for Identification of Small Molecule Antagonists for NFkB Signaling Pathway. (AID 624479; calls by dose curve;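 further: pathway stimulated with TNF alpha; on the % scale 0 is the no-effect control and ±100 the full control effect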)
[17] = Cell Proliferation Assay against the TMD8 Cell Line (AID 651645); settings: TMD8 DLBCL cell line proliferation/viability; at 46.1 µM (top of the series);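 further: cells exposed to compound for 48 h before reading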
Summary of the method: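 Seed log-phase TMD8 cells in RPMI containing 5% FBS, add compounds at once, incubate 48 hours at 37C. Equilibrate to room temperature, add CellTiter-Glo, read luminescence after 15 minutes and express relative to DMSO and bortezomib controls.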

[18] = Cell Proliferation Assay against the HBL1 Cell Line (AID 651646); settings: HBL1 DLBCL cells; at 46.1 µM (top of the series);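 further: cells exposed to compound for 48 h before reading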
Summary of the method: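 After a 48 h incubation of 500 HBL1 cells/well in phenol red-free RPMI plus 5% FBS, relative luciferase units from CellTiter-Glo gave percent activity against DMSO and 9.2 uM bortezomib (final) controls.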

[19] = Cell Proliferation Assay against the TMD8 Cell Line (Caspase readout at 16 hrs) (AID 651712);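 further: 0% = DMSO and 100% = 9.2 µM bortezomib caspase activation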
Summary of the method: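 16 h, 37 °C, TMD8 (500 cells/well), RPMI/5% FBS no phenol red; Caspase-Glo 3/7, 15 min RT, luminescence; %act: DMSO 0, bortezomib 9.2 uM final 100.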

[20] = Cell Proliferation Assay against the TMD8 Cell Line (Caspase readout at 8 hrs) (AID 651713);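 further: 0% = DMSO and 100% = 9.2 µM bortezomib caspase signal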
Summary of the method: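 Luminescent caspase 3/7 assay; TMD8 cells, 8 h treatment at 37C, 5% CO2. Normalisation: DMSO 0%, 9.2 uM bortezomib 100%.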

Sequence of Glucagon-like peptide 1 receptor (Homo sapiens) (P43220 whole entry, looked up): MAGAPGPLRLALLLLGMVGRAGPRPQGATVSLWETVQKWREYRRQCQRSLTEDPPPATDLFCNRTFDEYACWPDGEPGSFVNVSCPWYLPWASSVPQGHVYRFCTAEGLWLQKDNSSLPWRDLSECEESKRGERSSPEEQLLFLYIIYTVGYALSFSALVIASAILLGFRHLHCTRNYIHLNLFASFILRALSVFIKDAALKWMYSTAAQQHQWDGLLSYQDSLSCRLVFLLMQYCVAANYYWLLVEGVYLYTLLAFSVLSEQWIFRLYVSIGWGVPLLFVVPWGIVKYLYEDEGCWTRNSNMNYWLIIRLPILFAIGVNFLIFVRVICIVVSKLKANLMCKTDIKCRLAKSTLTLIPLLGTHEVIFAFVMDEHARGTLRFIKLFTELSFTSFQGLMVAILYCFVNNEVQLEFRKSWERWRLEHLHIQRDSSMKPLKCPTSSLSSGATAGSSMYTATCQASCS
Sequence of Glutaminase kidney isoform, mitochondrial (Homo sapiens) (O94925 whole entry, looked up, canonical isoform): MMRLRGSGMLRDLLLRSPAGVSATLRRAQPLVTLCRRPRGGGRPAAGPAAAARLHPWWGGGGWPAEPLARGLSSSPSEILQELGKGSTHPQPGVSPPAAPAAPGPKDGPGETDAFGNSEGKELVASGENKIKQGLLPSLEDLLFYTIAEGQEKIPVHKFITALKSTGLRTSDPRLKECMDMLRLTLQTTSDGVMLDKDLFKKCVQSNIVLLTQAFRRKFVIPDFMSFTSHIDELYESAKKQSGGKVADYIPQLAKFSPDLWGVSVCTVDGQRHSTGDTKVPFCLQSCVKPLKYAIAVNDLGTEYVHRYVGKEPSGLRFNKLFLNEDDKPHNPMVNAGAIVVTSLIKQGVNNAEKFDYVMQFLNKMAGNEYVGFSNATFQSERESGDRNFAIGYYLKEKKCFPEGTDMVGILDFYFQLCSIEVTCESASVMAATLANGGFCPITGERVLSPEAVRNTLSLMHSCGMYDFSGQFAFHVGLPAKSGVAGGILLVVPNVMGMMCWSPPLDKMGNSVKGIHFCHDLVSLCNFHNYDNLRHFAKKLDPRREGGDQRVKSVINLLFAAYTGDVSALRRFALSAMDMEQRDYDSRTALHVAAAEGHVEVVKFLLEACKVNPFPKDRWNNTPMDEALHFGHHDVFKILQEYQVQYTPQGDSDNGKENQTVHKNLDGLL
Sequence of Luciferin 4-monooxygenase (Photinus pyralis) (P08659 whole entry, looked up): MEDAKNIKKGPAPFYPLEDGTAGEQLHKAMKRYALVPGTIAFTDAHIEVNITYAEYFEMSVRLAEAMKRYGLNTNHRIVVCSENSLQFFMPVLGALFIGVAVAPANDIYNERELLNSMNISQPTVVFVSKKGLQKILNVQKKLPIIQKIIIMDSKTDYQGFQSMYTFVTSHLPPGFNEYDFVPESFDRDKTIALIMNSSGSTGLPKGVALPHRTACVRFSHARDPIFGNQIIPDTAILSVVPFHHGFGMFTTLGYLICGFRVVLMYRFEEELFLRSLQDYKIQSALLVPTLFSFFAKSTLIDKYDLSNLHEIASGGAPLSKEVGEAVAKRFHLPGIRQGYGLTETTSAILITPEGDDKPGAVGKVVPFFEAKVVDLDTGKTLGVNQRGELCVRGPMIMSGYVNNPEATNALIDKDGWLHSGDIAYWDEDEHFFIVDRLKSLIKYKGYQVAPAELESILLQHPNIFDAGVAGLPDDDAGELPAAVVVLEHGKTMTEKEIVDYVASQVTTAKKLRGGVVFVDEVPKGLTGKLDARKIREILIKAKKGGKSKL

O=C(N/N=C/c1ccc([N+](=O)[O-])o1)c1cc([N+](=O)[O-])cc([N+](=O)[O-])c1O
active: Potency [1] 36.1 µM
inactive: outcome [2] | outcome [3]

CC(C)(C)c1ccc(O)cc1
inactive: Potency [1] | outcome [2] | Potency [4] | activation [5] -2.47%

O=C1CN=C(c2ccccc2)c2cc([N+](=O)[O-])ccc2N1
inactive: Potency [1] | outcome [2] | outcome [3]

CN1C(=O)C(O)N=C(c2ccccc2)c2cc(Cl)ccc21 (stereo not given)
inactive: Potency [1] | outcome [2] | outcome [3]

NC(=O)c1cc([N+](=O)[O-])cc([N+](=O)[O-])c1
inactive: Potency [1] | outcome [2] | outcome [3]

Cc1nnc2n1-c1ccc(Cl)cc1C(c1ccccc1Cl)=NC2
inactive: Potency [1] | outcome [2] | outcome [3]

C=C(C)[C@H]1CN[C@H](C(=O)O)[C@H]1CC(=O)O
inactive: Potency [1] | outcome [2] | Potency [6] | outcome [7] | outcome [8] | Potency [9]

CCCCCCCCCC(=O)O[C@H]1CC[C@H]2[C@@H]3CCC4=CC(=O)CC[C@@H]4[C@H]3CC[C@]12C
inactive: Potency [1] | outcome [2] | Potency [10] | outcome [3]

Clc1ccc(C(c2ccc(Cl)cc2)C(Cl)(Cl)Cl)cc1
active: Potency [10] 10.2 µM | Potency [4] 66.8 µM
inactive: Potency [1] | outcome [2] | outcome [3] | activation [5] 2.65% | activation [11] 2.81% | Potency [12] | Potency [13]

O=C(O)CCCc1ccc(N(CCCl)CCCl)cc1
inactive: Potency [1] | outcome [2] | Potency [6] | outcome [7] | outcome [8] | Potency [9] | activation [11] 0.602% and -1.35%
active: Potency [5] 22.4 µM and 35.5 µM

COc1ccc2c(c1OC)C(=O)O[C@H]2[C@@H]1c2cc3c(cc2CCN1C)OCO3
inactive: Potency [1] | outcome [2] | outcome [3] | Potency [6] | outcome [7] | outcome [8] | Potency [9]

O=C1OC(c2ccc(O)c(S(=O)(=O)O)c2)(c2ccc(O)c(S(=O)(=O)O)c2)c2c(Br)c(Br)c(Br)c(Br)c21
inactive: outcome [2] | outcome [3]
active: Potency [1] 28.7 µM

Oc1ccc(Cl)cc1
inactive: Potency [1] | outcome [2] | Potency [10] | activation [5] -2.59% | activation [11] -0.964%

NCCc1ccc(O)cc1
inactive: Potency [1] | outcome [2] | outcome [3] | Potency [6] | outcome [7] | outcome [8] | Potency [4] | activation [5] -2.23% | activation [11] -0.88% | Potency [13]

CCCC(C)(COC(N)=O)COC(N)=O
inactive: Potency [1] | outcome [2] | Potency [10] | outcome [3] | Potency [4] | activation [5] 1.72% and -1.16% | activation [11] 0.11% and -1.2% | Potency [12] | Potency [13]

O=P1(N(CCCl)CCCl)NCCCO1 (stereo not given)
114%: viability (% of control) [17]
inactive: Potency [1] | outcome [2] | Potency [6] | outcome [7] | outcome [8] | Potency [9] | outcome [14] | outcome [15] | outcome [16] | outcome [19] | outcome [20] | Potency [4] | activation [5] -1.12% and -2.77% | activation [11] -0.934% and -1.34%
108%: viability, percent of control [18]

CCCCC/C=C\C/C=C\C/C=C\C/C=C\CCCC(=O)NCC(=O)O
inactive: activity change, negative = inhibition [1] -1.65% [at 5.2 µM] | activity change, negative = cytotoxicity [2] -23.3% [at 5.34 µM] | Potency [6] | outcome [7] | outcome [8] | Potency [9]

CC(C)=CC1C(C(=O)OCN2C(=O)C3=C(CCCC3)C2=O)C1(C)C (stereo not given)
inactive: Potency [1] | outcome [2] | outcome [3]

O=c1[nH]oc2c1CCNC2
inactive: Potency [1] | outcome [2] | Potency [6] | outcome [7] | outcome [8] | Potency [9]

COc1cccc([C@@]2(O)CCCC[C@@H]2CN(C)C)c1
inactive: Potency [1] | outcome [2] | Potency [10] | outcome [3]

COC(=O)C(c1ccccc1)C1CCCCN1 (stereo not given)
inactive: Potency [1] | outcome [2] | outcome [3] | activation [5] -1.5% and -3.75% | activation [11] 0.137% and 0.745% | Potency [12] | Potency [13]

COc1ccc2c(c1)C13CCCC[C@@H]1C(C2)N(C)CC3 (stereo not given in full)
inactive: Potency [1] | outcome [2] | outcome [3]
